Reference: PubChem BioAssay AID651899 (Broad Institute, 2012)
Entries with a potency or affinity are not part of this list. A number with no mark means an inactive call. No rule for the calls is given here.

Experiment: HEK293 cell viability loss – plate reader, cherry-pick, cytotoxicity control, dose response (AID 651899);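 also: cells exposed to compound for 48 hours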
Settings: series mostly up to 26 µM; activity change, negative = cytotoxicity: at the top concentration

Row | SMILES | activity change, negative = cytotoxicity
1 | C[C@@H]1CN([C@@H](C)CO)C(=O)c2cc(C#Cc3cccnc3)cnc2O[C@H]1CN(C)S(C)(=O)=O | 39.9%
2 | C/C=C/c1ccc2c(c1)O[C@@H](CN(C)C(=O)Nc1ccccc1)[C@H](C)CN([C@H](C)CO)S2(=O)=O | -9.85%
3 | O=C(Nc1ccc(Cl)c(-c2nc3ccccc3[nH]2)c1)c1cccnc1 | 10.5%
4 | Cc1nc2nc(SCC(=O)N3CCOCC3)nn2c(C)c1Cc1c(F)cccc1Cl | -13.1%
5 | COCCN1C(=O)c2ccc(C(=O)Nc3cccnc3)cc2C1=O | 23.6%
6 | C=CCn1c(COc2ccccc2F)nnc1SCCN1C(=O)c2ccccc2C1=O | 12.7%
7 | CC1CN(C(=O)Nc2ccc3snnc3c2)c2ccccc21 (stereo unspecified) | -12.4%
8 | CCCc1cc(=O)oc2c3c(cc(OCC(=O)NCCCn4ccnc4)c12)OC(C)(C)CC3 | -17.5%
9 | Cc1ccc(Cc2c(C)nc3nc(SCC(=O)NCCCN4CCCCC4)nn3c2C)cc1 | 20.8%
10 | O=C(O)CN1C(=O)/C(=C\c2cc(Br)ccc2OCc2ccc([N+](=O)[O-])cc2)SC1=S | 20.8%
11 | CC1(C(=O)NCc2ccc(F)c(F)c2)Cc2c(-c3cccc(C(N)=O)c3)ccnc2O1 (stereo unspecified) | -17.7%
12 | COCCNC(=O)C[C@@H]1CC[C@@H]2[C@@H](COc3ccc(NC(=O)Nc4cccc(F)c4)cc3C(=O)N2C)O1 | 19.7% [at 23.5 µM]
13 | COCCNC(=O)C[C@H]1CC[C@@H]2[C@H](COc3ccc(NC(=O)Nc4cccc(F)c4)cc3C(=O)N2C)O1 | 11.2% [at 23.5 µM]
14 | CN(Cc1ccccc1)C(=O)CCS(=O)(=O)c1ccc2c(c1)NC(=O)CS2 | 37.7% [at 12 µM]
15 | CCN1[C@H](C(=O)NCc2ccccc2)[C@@H](CO)[C@@H]2Cn3c(ccc(-c4cccnc4)c3=O)[C@@H]21 | 12.6%
16 | COc1ccc(-c2cc(NC=O)c3ncc(-c4cccc(C(=O)N(C)C)c4)n3c2)cn1 | 7.12%
17 | CC(=O)c1ccc(NC(=O)COC(=O)Cc2ccsc2)cc1 | 10.6%
18 | O=C(C[C@@H]1C[C@@H]2c3cc(NC(=O)c4cccnc4)ccc3O[C@@H]2[C@@H](CO)O1)NCCc1ccccc1 | 5.08% [at 23.5 µM]

Row | SMILES | activity change, negative = cytotoxicity
19 | CC(C)n1c(N2CCN(C(=O)c3cccs3)CC2)nc2ccccc21 | 12.8%
20 | CN1c2ccc(-c3cccc(F)c3)cc2[C@H]2[C@H](CCN2C(=O)c2ccncc2)[C@@H]1CO | 14.4%
21 | Cn1nnc2cc(C(=O)N3CCC(c4ccccc4)C3)ccc21 (stereo unspecified) | -13.1%
22 | O=C(Nc1cccnc1)c1ccc(N2CCCC2)c([N+](=O)[O-])c1 | 23.8% [at 12 µM]
23 | Cc1c(NC(=O)c2cc3ccccc3o2)cccc1-n1cnnn1 | -12.2%
24 | COc1ccc(C(=O)Nc2cccc(NC(=O)c3cccs3)c2)cc1 | 6.74%
25 | CCNC(=O)[C@H]1[C@H](CO)[C@H]2Cn3c(ccc(-c4ccccc4)c3=O)[C@H]2N1C(=O)Cc1cccnc1 | 18.2%
26 | O=C(c1ccncc1)N1CC[C@@H]2[C@H]1c1cc(Br)ccc1N[C@@H]2CO | 2.88%
27 | CC1=CC2=NC(=O)/C(=C\c3cc(C)n(-c4ccccc4F)c3C)C(=N)N2O1 | -3.03%
28 | O=C(Nc1cccnc1)c1ccc(N2CCOCC2)c([N+](=O)[O-])c1 | 25.2%
29 | O=C(C[C@@H]1C[C@@H]2c3cc(NC(=O)c4cccnc4)ccc3O[C@@H]2[C@@H](CO)O1)NCc1cccc(F)c1 | 6.5% [at 23.5 µM]
30 | CC(=O)c1ccc(C(=O)N2CCCC(CO)(Cc3ccccc3C)C2)s1 (stereo unspecified) | -20.1%
31 | Cc1cccc(C2c3[nH]c4ccccc4c3CCN2C(=O)CN2CCOC2=O)n1 (stereo unspecified) | 12.6%
32 | CCc1nn(CC(=O)N2CCN(Cc3ccc4c(c3)OCO4)CC2)c(=O)c2cc3occc3n12 | 7.76%
33 | O=C(CSc1nncs1)N1c2ccccc2Sc2ccccc21 | -12.5%
34 | CC(=O)OCC(=O)[C@@]1(OC(C)=O)[C@@H](C)C[C@H]2[C@@H]3C[C@H](F)C4=CC(=O)C=C[C@]4(C)[C@@]3(F)[C@@H](O)C[C@@]21C | 11.6%
35 | Cn1c(=O)c2c(nc(OCc3cccnc3)n2Cc2ccccc2)n(C)c1=O | 0.309%
36 | Cc1nc(-c2cccnc2)sc1C(=O)Nc1cccc(C(F)(F)F)c1 | -8.29%
